For this assay, the system named is A549. Description: relative viability (normalised to negative control = 1, bortezomib = 0) (fraction); higher = less cytotoxic. To be noted: inflammatory serum-free RHB-A with cytokines + LPS, 5 d + 24 h CellTiter-Blue. On the procedure:
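A549 KRAS-mutant NSCLC cells, pre-treated 5 µM GSK126 or vehicle (DMSO), were seeded at 250 cells/well in 384-well plates in serum-free RHB-A medium with inflammatory cytokines/LPS and treated with Selleck kinase inhibitor and NCI oncology compounds at 30 or 300 nM in triplicate, refreshed at 48 h. Viability was read by CellTiter-Blue after 5 d plus 24 h and normalised per plate with cellHTS2 (mean of bortezomib positive control = 0, mean of negative control = 1).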
(Resazurin is reduced to fluorescent resorufin, in cell work by metabolically active cells.)

[1] abbreviates: compound 30 nM, GSK126 pretreatment: 5 uM GSK126.
[2] abbreviates: compound 30 nM, GSK126 pretreatment: none (vehicle).
Where [3] appears, read: compound 300 nM, GSK126 pretreatment: 5 uM GSK126.
The mark [4] stands for this setting: compound 300 nM, GSK126 pretreatment: none (vehicle).

Counter-ions that a name gives are not always drawn. ± gives the standard deviation of the averaged measurements.

Consider `Cc1c(N)nc([C@H](CC(N)=O)NC[C@H](N)C(N)=O)nc1C(=O)N[C@H](C(=O)N[C@H](C)[C@@H](O)[C@H](C)C(=O)N[C@H](C(=O)NCCc1nc(-c2nc(C(=O)NCCC[S+](C)C)cs2)cs1)[C@@H](C)O)[C@@H](OC1OC(CO)C(O)C(O)C1OC1OC(CO)C(O)C(OC(N)=O)C1O)c1cnc[nH]1` (stereo not given in full) [Bleomycin sulfate], for which the relative viability runs as follows: under setting [1], 0.821 ± 0.13; under setting [2], 0.871 ± 0.061; under setting [3], 0.739 ± 0.064; under setting [4], 0.84 ± 0.069.

With `O=P1(NCCCl)OCCCN1CCCl` (stereo not given) [Ifosfamide], the relative viability worked out at 0.792 ± 0.087 under setting [1], 0.806 ± 0.063 under setting [2], 0.803 ± 0.16 under setting [3] and 0.91 ± 0.11 under setting [4].

For the compound `O=C(O)CCCc1ccc(N(CCCl)CCCl)cc1` [Chlorambucil], the relative viability under setting [1] was 0.933 ± 0.1, the relative viability under setting [2] was found to be 0.844 ± 0.11, the relative viability under setting [3] is 0.836 ± 0.13 and the relative viability under setting [4] is 0.845 ± 0.12.

In the case of `Cn1cc(C2=C(c3cn(C4CCN(Cc5ccccn5)CC4)c4ccccc34)C(=O)NC2=O)c2ccccc21` [Enzastaurin], the relative viability was 0.823 ± 0.11 under setting [1], 0.831 ± 0.05 under setting [2], 0.789 ± 0.042 under setting [3] and 0.802 ± 0.037 under setting [4].

For the compound `CCN1CCN(C(=O)Cc2ccc(Nc3ncc(F)c(Nc4ccc(C(=O)Nc5ccccc5Cl)cc4)n3)cc2)CC1` [Aurora A Inhibitor I], the relative viability under setting [1] was found to be 0.988 ± 0.045, the relative viability under setting [2] amounted to 1.02 ± 0.032, the relative viability under setting [3] was 0.808 ± 0.14 and the relative viability under setting [4] was determined as 0.671 ± 0.027.
